Measurements as given in PubChem BioAssay (NCI).
About 83,000 compounds went through this panel and 20% of them were active in at least one assay; those are over-represented in the sample as a whole.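 Treatment: one concentration, 48 hours, 96-well format. Scoring: percent growth, with anything below 10 considered active.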 Values without a mark were called inactive. Activity calls are given as the source filed them.

Tested on: HL-60(TB) leukemia
Assay: NCI-60 one-dose screen, 48 h (100 = growth as untreated, 0 = no growth, -100 = all killed)
Details: 10 µM unless noted

Row | Structure (SMILES) | growth
1 | CN(C)c1ccc(C(c2ccc(O)cc2)c2ccc(N(C)C)cc2)cc1 | 87.1%
2 | COc1cccc(Nc2ncnc3cc(NC(=O)CCl)ccc23)c1 | -49.7% (active)
3 | COc1cc(/C=C2\CN(S(=O)(=O)c3ccccc3)C/C(=C\c3cc(CN4CCCC4)c(O)c(OC)c3)C2=O)cc(CN2CCCC2)c1O | -14.8% (active)
4 | Nc1nc(N=Nc2ccc(O)cc2)cc(=O)[nH]1 | 95.6%
5 | N#Cc1ccc(OC(=O)Nc2ccc(Cl)c(Cl)c2)cc1 | 64.2%
6 | Nc1nc(SCc2cccc([N+](=O)[O-])c2)c2[nH]cnc2n1 | 94.9%
7 | CCOc1ccccc1Cn1ccnc1CCc1c(Cl)c(O)cc(O)c1C(=O)OC | 106%
8 | Clc1ccccc1[C@@H]1C[C@@H]2Cc3cc(Br)c4ccccc4c3N1O2 | 7.98% (active)
9 | O=C1NCCN1/N=C/c1c(Cl)nc2n1CCS2 | 72.2%
10 | COc1cc(C2=C(c3cn(C)c4ccccc34)COC2=O)cc(OC)c1OC | -1.28% (active)
11 | COc1ccc(OC)c(/C=C/C(=O)c2c(C)nc3ccccc3c2/C=C/c2ccccc2)c1 | 47%
12 | CCSc1ccnc(N)n1 | 108%
13 | NC1=C(c2nn[nH]n2)C(c2ccccc2Cl)c2ccc3ccccc3c2O1 (stereo not given) | 54.3%
14 | C=CCCCCOc1ccccc1-c1cnc(OCCCCC=C)n1C | 66.5%
15 | CCNc1nnc(COc2ccc(CNC(=O)CCCC/C=C/C(C)C)cc2OC)o1 | 98.4%
16 | O=C(/C=C/c1ccccc1)N(C1CCCCC1)C1CCCCC1 | 74%
17 | COc1ccc(C2C3CCc4ccccc4C3=NN2C(=O)c2cc(OC)c(OC)c(OC)c2)cc1O (stereo not given) | 84.7%
18 | Clc1ccc(COc2ccc(Nc3ncnc4onc(-c5ccccc5)c34)cc2)cc1 | 98.8%
19 | Cn1ccnc1C(=O)/C=C/c1ccc(CC(=O)Nc2ccc(Br)cc2)cc1 | 0.748% (active)
20 | CC(=O)c1ccc(C)cc1 | 93.4%

Row | Structure (SMILES) | growth
21 | Cc1nn(-c2ccc(-c3ccc(OC(F)(F)F)cc3)cc2)c2nc(-c3ccccc3)nc(N)c12 | 100%
22 | CN1CCN(c2cc3c(cc2F)c(=O)c(C(=O)O)cn3-c2ccc(F)cc2)CC1 | 99.3%
23 | CCN(CC)CCNC(=O)c1ccc(NC(C)=O)cc1 | 110%
24 | FC(F)(F)c1ccc(-c2ncc(-c3ccc(C(F)(F)F)cc3)c(NCc3cc(C(F)(F)F)cc(C(F)(F)F)c3)n2)cc1 | 71.7%
25 | CO[C@@H](C(=O)N1Cc2[nH]nc(NC(=O)c3ccc(N4CCN(C)CC4)cc3)c2C1)c1ccccc1 | 16.8%
26 | Nn1c(SCC(=O)Nc2ccc(Cl)cc2)nnc1-c1cc(F)c(Cl)cc1Cl | 84.5%
27 | CCCCC(CCCCCC(CCCC)NCc1ccc2c(c1)OCO2)NCc1ccc2c(c1)OCO2 (stereo not given) | -76.6% (active)
28 | O=S(=O)(NCCNc1nccc(-c2c(-c3cccc(O)c3)nc3occn23)n1)c1ccc(Cl)cc1 | 76.4%
29 | C/C(=C\C(=O)c1ccc(Cl)cc1)c1ccc(Cl)cc1 | 92.5%
30 | CCC[CH2][Sn]1([CH2]CCC)[O]C2C(CO)OC(n3ccc(N)nc3=O)C2[O]1 (stereo not given) | -36.6% (active)
31 | CNc1cc(C(=O)O)nc(NC)n1 | 105%
32 | Cc1c(Cl)cccc1NC(=O)c1sc2nc3c(cc2c1N)C(=O)CCC3 | -1.76% (active)
33 | C#CC[C@H](N)C(=O)O | 99.9% [20 µM]
34 | CC[C@H](CO)Nc1nc(NCc2ccccc2)n2ncc(C(C)C)c2n1 | -38.2% (active)
35 | CC(C)Cn1cnc2c(=O)[nH]c(N)nc21 | 63.8%
36 | O=C1CC(C(F)(F)F)Cc2nc3ccc(Br)cc3cc21 (stereo not given) | 89.8%
37 | Clc1ccc(-c2cc(-c3ccccc3)nc(NCCNc3ccnc4cc(Cl)ccc34)n2)cc1 | -31.9% (active)
38 | O=C(Nc1ccc(NCCN2CCOCC2)nc1)c1ccc([N+](=O)[O-])cc1 | 127%
39 | COc1ccc(C2C=C(c3ccc(Cl)cc3)N=C3SC=CN32)c(Br)c1 (stereo not given) | 92.9%
40 | NCCNc1nc2ccccc2c2c(=O)c3cc(F)ccc3sc12 | 62.8%
